Among the data in PubChem BioAssay AID1030 (National Center for Advancing Translational Sciences (NCATS), 2008) are Potency values, retold here.

Among all 220,000 compounds or so, about 16,000 (7.3%) were called active. Entries that show only a call come without a potency. Roughly 25% stayed inconclusive and do not appear here. The call rests on the fitted dose curve; in most records, active means well fitted inhibition curve with a large enough effect (not every such curve was filed as active); inconclusive means small, poorly fitted or top-dose-only effect, or another doubt; inactive means no such curve, though single readings can be large or run the other way. Only a selection was taken, and actives are over-represented in it overall.
Potency means the concentration at half of the fitted maximal effect.

The assay deals with Aldehyde dehydrogenase 1A1 (Homo sapiens) (UniProt P00352). Put plainly: qHTS Assay for Inhibitors of Aldehyde Dehydrogenase 1 (ALDH1A1). The note with it: Purified ALDH1A1, NADH fluorescence, propionaldehyde substrate; series mostly up to 75.3 µM. For orientation: qHTS replaces the single test concentration by a dilution series.
Aldehyde dehydrogenase 1A1 (Homo sapiens), sequence (P00352 whole entry, looked up): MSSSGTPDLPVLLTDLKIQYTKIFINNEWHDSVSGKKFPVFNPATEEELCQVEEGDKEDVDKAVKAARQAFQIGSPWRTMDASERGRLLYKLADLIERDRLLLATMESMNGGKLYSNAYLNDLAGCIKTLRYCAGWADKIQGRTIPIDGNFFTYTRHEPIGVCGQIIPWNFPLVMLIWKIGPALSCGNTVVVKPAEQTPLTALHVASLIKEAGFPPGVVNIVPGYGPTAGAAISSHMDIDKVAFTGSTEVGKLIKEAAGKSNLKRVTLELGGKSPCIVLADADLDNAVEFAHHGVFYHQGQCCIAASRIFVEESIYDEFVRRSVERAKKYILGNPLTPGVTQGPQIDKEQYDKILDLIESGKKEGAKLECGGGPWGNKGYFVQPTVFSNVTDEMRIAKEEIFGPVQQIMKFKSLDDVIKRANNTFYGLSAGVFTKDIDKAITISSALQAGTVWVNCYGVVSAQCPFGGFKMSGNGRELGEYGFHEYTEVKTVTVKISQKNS
As for `COc1cc(NC(=O)c2cc([N+](=O)[O-])ccc2Br)ccc1NC(=O)c1ccco1`, the Potency result was “inactive”.

Regarding `CC(=O)c1cccc(CN2CCC(CO)(Cc3ccccc3)CC2)c1`, the Potency result is “inactive”. The entry for `CCCn1c(N)c(C(=O)CSc2nnc(-c3cccnc3)n2-c2ccc(C)cc2C)c(=O)[nH]c1=O` is “inactive”; for `CCOc1ccc(S(=O)(=O)NCCSc2ccccc2)cc1` it is 6.31 µM (active); for `CCOc1cccc(C(=O)Nc2cccnc2)c1` it is “inactive”. Take `O=C(COc1ccc(NC(=O)c2ccccc2[N+](=O)[O-])cc1)c1ccc(F)cc1`: the Potency result was “inactive”. Consider `CN(C)/C=C1/Nc2ccccc2C1=O`, for which the Potency was 25.1 µM (active). As for `CCOC(=O)c1ccc(NC(=O)CSc2nnc(COc3ccccc3OC)n2C)cc1`, the entry is “inactive”; as for `CCn1c(SCC(=O)N(C)C2CCS(=O)(=O)C2)nnc1-c1cccs1` (stereo unspecified), “inactive”; as for `Cc1ccccc1C1=N/C(=C/c2cccnc2)C(=O)O1`, “inactive”. As for `O=C(CSc1ccc(-c2ccco2)nn1)NCc1ccc2c(c1)OCO2`, the figure is 3.55 µM (active); as for `CCC1(C)Cc2c(sc3nnn(CC(=O)Nc4ccc(Cl)cc4)c(=O)c23)CO1` (stereo unspecified), “inactive”. The entry for `CCOC(=O)CN1CCC(c2ccccc2)CC1` is “inactive”.

Consider `COC(=O)c1c(C)oc2ccc(N(C(=O)Oc3ccccc3)S(=O)(=O)c3ccccc3)cc12`, for which the Potency result is “inactive”. The entry for `CC(C)C(=O)Nc1cccc(NC(=O)c2ccc([N+](=O)[O-])cc2Cl)c1` is “inactive”; for `O=S(=O)(c1cccc(C(F)(F)F)c1)N1CCN(c2cnccn2)CC1` it is “inactive”. Turning to `COc1ccc(/C=C(\C#N)C(=O)ONC2=NCCCCC2)cc1`, the Potency is 35.5 µM (active). The entry for `Cc1cc(NC(=O)CSc2nc3ccccc3n2CC(C)C)no1` is “inactive”; for `COCOc1cc(OC)ccc1C(=O)/C=C/c1ccc([N+](=O)[O-])cc1` it is “inactive”; for `O=C(CCl)NNc1cccc(Cl)n1` it is 10 µM (active). Consider `COC(=O)C(NS(=O)(=O)c1ccc(F)cc1)c1ccccc1` (stereo unspecified), for which the Potency result was “inactive”.

Turning to `CC1(C)CC(CC(=O)O)C(=O)O1` (stereo unspecified), the Potency entry was “inactive”. The entry for `COC(=O)C1=C(C)N(C)C(=S)NC1c1ccccc1` (stereo unspecified) is “inactive”; for `COc1cccc(NC(=O)C(Sc2nnnn2C)c2ccccc2)c1` (stereo unspecified) it is “inactive”; for `OC(CN=c1sc2ccccc2n1CC(O)COc1ccccc1)COc1ccccc1` (stereo unspecified) it is 2.82 µM (active). The entry for `CCc1cc2c(=O)c(-c3nc4ccccc4n3C)c(CCCC(=O)O)oc2cc1OC(=O)C(C)(C)C` is “inactive”; for `O=c1c2ccccc2oc2nc3n(c(=O)c12)CCCS3` it is 25.1 µM (active); for `COc1cc(/C=C/CO)cc(OC)c1O[C@@H]1O[C@H](CO)[C@@H](O)[C@H](O)[C@H]1O` it is “inactive”.

In the case of `CC(C)NC(=S)NN=C1CCCCCCCCCCC1`, the Potency entry is “inactive”. As for `Cc1ccc(NC(=S)N(CCCN2CCC(C)CC2)Cc2ccco2)cc1`, the entry is “inactive”; as for `O=C(Nc1ccnc(-c2ccncc2)n1)c1cccs1`, “inactive”; as for `CSc1sc(C(=O)NNC(=O)c2ccc(Cl)cc2)c2c1C=CCC2`, “inactive”.

Turning to `Cn1c(=N)n(CC(O)c2cccs2)c2ccccc21` (stereo unspecified), the Potency result is “inactive”. As to `CCOC(=O)c1ccc(-c2ccc(C(=O)Nc3cccnc3)o2)cc1`, the Potency is 22.4 µM (active). The entry for `OC(COc1ccc(CN2CCSCC2)cc1)CN1CCCCC1` (stereo unspecified) is “inactive”; for `CCCCNc1nc2c(c(=O)[nH]c(=O)n2C)n1CCOc1ccccc1` it is “inactive”; for `CN1CCN(/N=C/c2ccc(-c3ccc([N+](=O)[O-])cc3)o2)CC1` it is “inactive”. The entry for `CC1CN/C(=C\C(=O)c2ccc(Br)cc2)C(=O)N1` (stereo unspecified) is “inactive”. The entry for `COCCNc1nc2nonc2nc1N(C)Cc1ccc(C)cc1` is “inactive”; for `CCS(=O)(=O)c1ccc2oc(SCC(=O)N3c4ccccc4CC3C)nc2c1` (stereo unspecified) it is 28.2 µM (active); for `Cc1ccc(-c2csc(NC(=O)Cn3[nH]c(=O)c4ccccc4c3=O)n2)cc1` it is “inactive”. Take `O=C(c1cccc(F)c1)N1CCN(c2ccc([N+](=O)[O-])c3cccnc23)CC1`: the Potency entry was “inactive”.

Consider `COc1ccccc1N1CCN(CCCCOc2ccc(F)cc2)CC1`, for which the Potency is 25.1 µM (active). For the compound `Cc1nnsc1C(=O)N/N=C/c1cccc(C(F)(F)F)c1`, the Potency result was “inactive”. As for `COc1ccc(-c2[nH]nc3c2C(c2ccncc2)C(C#N)=C(N)O3)cc1` (stereo unspecified), the entry is “inactive”; as for `CCCNC(=O)CN(Cc1ccccc1F)S(=O)(=O)c1ccc(C)cc1`, “inactive”. As for `CC(C)CC(=O)NC(=S)Nc1ccc(F)cc1F`, the Potency entry was “inactive”. Consider `CN1CCN(C(=O)CCc2ncc(C(F)(F)F)cc2Cl)CC1`, for which the Potency result was “inactive”. As for `Cc1ccc(S(=O)(=O)N(CC(=O)N2CCc3ccccc3C2)c2cccc(Cl)c2)cc1`, the Potency is 0.562 µM (active). The entry for `COc1ccc(C(=O)Nc2ccc(F)cc2F)cc1` is “inactive”; for `O=C(CNC(=O)c1cc(=O)[nH]c2ccccc12)Nc1ccc(F)c(F)c1` it is “inactive”; for `CN(C)CCCCCN(C)Cc1cc2ccccc2o1` it is “inactive”. For the compound `CCOP(=O)(OCC)C(Nc1ccc([N+](=O)[O-])cc1)c1ccc(Cl)cc1` (stereo unspecified), the Potency result is “inactive”. For the compound `C=CCC(C(=O)c1ccccc1)[N+](C)(C)CC=C` (stereo unspecified), the Potency result is “inactive”. The entry for `CC(C)(C)NC(=O)CN1CCC(NC(=O)C23CC4CC(CC(C4)C2)C3)CC1` is “inactive”; for `O=C(NC(=S)Nc1ccc(S(=O)(=O)Nc2ncccn2)cc1)c1cccc(Br)c1` it is 10 µM (active). The entry for `CCCCC[C@H](O)/C=C/[C@@H]1[C@@H](CC(=O)CCC(=O)O)[C@@H](O)C[C@H]1O` is “inactive”; for `C[C@@H]1CC[C@]2(O[C@@H](CCO)C[C@H](O)[C@H]2O)O1` it is “inactive”; for `COC(=O)C(C)NC(=O)COc1ccc2ccccc2c1` (stereo unspecified) it is “inactive”. As for `CSc1c(SCc2ccccc2)cnn(Cc2ccccc2)c1=O`, the figure is 11.2 µM (active); as for `CCOC(=O)/C(=N\Nc1ccccc1[N+](=O)[O-])c1csc(Nc2ccccc2)n1`, “inactive”.
